# Data as given in PubChem BioAssay (NCATS).
# Inconclusive results are not listed. Entries that show only a call come without a potency. Activity calls are given as the source filed them. Calls follow the shape of the dose curve; as a rule, active = well fitted curve in the direction sought with a large enough effect; inconclusive = small, poorly fitted or top-dose-only effect, or another doubt; inactive = no such curve, though single readings can be large; an effect the other way counts as inactive or inconclusive.
# How the values were obtained:
# [1] = qHTS of pediatric cancer cell lines to identify multiple opportunities for drug repurposing: Primary screen for SK-N-SH cells (AID 1347098);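 also: DMSO served as neutral control and bortezomib at 2.3 µM as positive control; nearly all actives have a fitted effect of over 65% in size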
# Outline: (§1)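 Cells (500-1,000/well) rested 5 h, then received compounds for 48 h; metabolically active cells were measured by CellTiter-Glo luminescence. Final concentrations spanned up to 46 µM (MIPE, 11-point) or 0.59 nM-46 µM (NPC, 8-point) in primary screens, 11-point in follow-ups.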
# [2] = qHTS of pediatric cancer cell lines to identify multiple opportunities for drug repurposing: Primary screen for NB1643 cells (AID 1347099); also: nearly all actives have a fitted effect of over 50% in size
# Outline: (§2)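 Plated cells (500-1,000 per well, growth media) were allowed to settle for 5 hours, treated with compound dilutions for 48 hours, then lysed with CellTiter-Glo for 15 min at room temperature before luminescence reading.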
# [3] = qHTS of pediatric cancer cell lines to identify multiple opportunities for drug repurposing: Primary screen for LAN-5 cells (AID 1347100)
# Outline: (§3)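 Viability after 48 h compound treatment at 37C, 500-1,000 cells/well, read as ATP luminescence with CellTiter-Glo. Primary screens used 11-point (MIPE, 0.78 nM-46 µM) or 8-point (NPC, 0.59 nM-46 µM) final concentrations; follow-up screens used 11-point dilutions.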
# [4] = qHTS of pediatric cancer cell lines to identify multiple opportunities for drug repurposing: Primary screen for BT-12 cells (AID 1347101); also: nearly all actives have a fitted effect of over 25% in size
# Outline: as §1
# [5] = qHTS of pediatric cancer cell lines to identify multiple opportunities for drug repurposing: Primary screen for Rh18 cells (AID 1347102); also: nearly all actives have a fitted effect of over 65% in size
# Outline: as §3
# [6] = qHTS of pediatric cancer cell lines to identify multiple opportunities for drug repurposing: Primary screen for RD cells (AID 1347104); also: nearly all actives have a fitted effect of over 55% in size
# Outline: as §2
# [7] = qHTS of pediatric cancer cell lines to identify multiple opportunities for drug repurposing: Primary screen for MG 63 (6-TG R) cells (AID 1347105); also: nearly all actives have a fitted effect of over 50% in size
# Outline: as §2
# [8] = qHTS of pediatric cancer cell lines to identify multiple opportunities for drug repurposing: Primary screen for control Hh wild type fibroblast cells (AID 1347106);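 also: series mostly up to about 46 µM; a drop in luminescence marks cytotoxicity and a rise apparent proliferation; nearly all actives have a fitted effect of over 55% in size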
# Outline: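 Cells (500-1,000/well) in growth media were settled 5 h at 37 degrees C, then given compounds for 48 h. Viability was read as CellTiter-Glo luminescence. Primary runs used MIPE at 11 points (0.78 nM-46 µM) and NPC at 8 points (0.59 nM-46 µM); follow-ups used 11 points.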
# [9] = qHTS of pediatric cancer cell lines to identify multiple opportunities for drug repurposing: Primary screen for Rh30 cells (AID 1347107); also: series mostly up to about 46 µM; nearly all actives have a fitted effect of over 75% in size
# Outline: as §3
# [10] = qHTS of pediatric cancer cell lines to identify multiple opportunities for drug repurposing: Primary screen for Rh41 cells (AID 1347108);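 also: series mostly up to about 46 µM; luminescence drop marks cytotoxic hits; nearly all actives have a fitted effect of over 70% in size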
# Outline: as §2
# [11] = qHTS of pediatric cancer cell lines to identify multiple opportunities for drug repurposing: Primary screen for OHS-50 cells (AID 1347103); also: nearly all actives have a fitted effect of over 40% in size
# Outline: as §1
# [12] = qHTS of pediatric cancer cell lines to identify multiple opportunities for drug repurposing: Confirmatory screen for NB1643 cells (AID 1347109); also: nearly all actives have a fitted effect of over 45% in size
# Outline: as §3
# [13] = qHTS of pediatric cancer cell lines to identify multiple opportunities for drug repurposing: Confirmatory screen for A673 cells (AID 1347110); also: nearly all actives have a fitted effect of over 65% in size
# Outline: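 Viability was read as ATP luminescence (CellTiter-Glo) after 48 h of compound exposure at 37 C in A673 cells seeded at 500-1,000/well. Titrations reached 46 uM final, with 11 points in the confirmatory screen. Concentration-response curves were fitted directly.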
# [14] = qHTS of pediatric cancer cell lines to identify multiple opportunities for drug repurposing: Confirmatory screen for SK-N-MC cells (AID 1347111);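 also: potency is read from the fitted curve at half-maximal effect; cells exposed to compound for 48 h before the readout; nearly all actives have a fitted effect of over 70% in size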
# Outline: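 SK-N-MC cells at 500-1,000 cells/well in growth media were pre-incubated 5 h, then exposed to compounds at 11-point dilutions for 48 h at 37 degrees C, 5% CO2. Viability was read as CellTiter-Glo luminescence.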
# [15] = qHTS of pediatric cancer cell lines to identify multiple opportunities for drug repurposing: Confirmatory screen for BT-12 cells (AID 1347112); also: nearly all actives have a fitted effect of over 55% in size
# Outline: as §3
# [16] = qHTS of pediatric cancer cell lines to identify multiple opportunities for drug repurposing: Confirmatory screen for LAN-5 cells (AID 1347113); details: outcome: dose series up to 45.9 µM; also: nearly all actives have a fitted effect of over 65% in size
# Outline: as §3
# [17] = qHTS of pediatric cancer cell lines to identify multiple opportunities for drug repurposing: Confirmatory screen for DAOY cells (AID 1347114); also: nearly all actives have a fitted effect of over 65% in size
# Outline: (§4)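 Viability measured as metabolically active cells via CellTiter-Glo luminescence following 48 hours of compound exposure, 11-point dilutions in confirmatory testing. 500-1,000 cells/well plated 5 hours before dosing; controls were DMSO and 2.3 µM bortezomib.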
# [18] = qHTS of pediatric cancer cell lines to identify multiple opportunities for drug repurposing: Confirmatory screen for SJ-GBM2 cells (AID 1347116); details: outcome: dose series up to 45.9 µM; also: nearly all actives have a fitted effect of over 60% in size
# Outline: as §4
# [19] = qHTS of pediatric cancer cell lines to identify multiple opportunities for drug repurposing: Confirmatory screen for BT-37 cells (AID 1347117); also: nearly all actives have a fitted effect of over 55% in size; also: potency is read from the fitted curve at half-maximal effect
# Outline: as §3
Structure (SMILES),Potency [1],Potency [2],Potency [3],Potency [4],Potency [5],Potency [6],Potency [7],outcome [8],outcome [9],Potency [10],Potency [11],Potency [12],Potency [13],Potency [14],Potency [15],outcome [16],Potency [17],outcome [18],Potency [19]
C[C@]12CC[C@@H]3c4ccc(OC(=O)N(CCCl)CCCl)cc4CC[C@H]3[C@@H]1CC[C@@H]2O,inactive,inactive,inactive,inactive,inactive,inactive,inactive,inactive,inactive,inactive,,,,,,,,,
COP(=S)(OC)Oc1ccc(SC)c(C)c1,inactive,inactive,inactive,,inactive,inactive,,inactive,inactive,inactive,inactive,,,,,,,,
C[C@]12CCC(=O)C=C1CC[C@@H]1[C@@H]2CC[C@]2(C)C(=O)CC[C@@H]12,inactive,inactive,inactive,inactive,inactive,inactive,,inactive,inactive,inactive,,,,,,,,,
CC(C)N(CCC(C(N)=O)(c1ccccc1)c1ccccn1)C(C)C (configuration not stated),inactive,inactive,inactive,,inactive,inactive,inactive,inactive,inactive,inactive,inactive,,,,,,,,
O=C(N/N=C/c1ccc([N+](=O)[O-])o1)c1cc([N+](=O)[O-])cc([N+](=O)[O-])c1O,inactive,inactive,inactive,inactive,inactive,inactive,,inactive,inactive,,inactive,inactive,inactive,10.4 µM (active),inactive,inactive,inactive,inactive,inactive
O=c1oc2ccccc2c(O)c1Cc1c(O)c2ccccc2oc1=O,inactive,inactive,inactive,,inactive,inactive,inactive,inactive,inactive,inactive,inactive,,,,,,,,
COP(=S)(OC)Oc1cc(Cl)c(Cl)cc1Cl,inactive,inactive,inactive,,inactive,inactive,inactive,inactive,inactive,inactive,inactive,,,,,,,,
CCC1(CC)C(=O)C=CNC1=O,inactive,inactive,inactive,,inactive,inactive,inactive,inactive,inactive,inactive,inactive,,,,,,,,
COc1c2c(cc3c1OCO3)CCN(C)C2,inactive,inactive,inactive,inactive,inactive,inactive,inactive,,inactive,inactive,,,,,,,,,
CC(NC(C)(C)C)C(=O)c1cccc(Cl)c1 (configuration not stated),inactive,inactive,inactive,,inactive,inactive,inactive,inactive,inactive,inactive,inactive,,,3.29 µM (active),inactive,,,,23.3 µM (active)
COc1ccc2c3c1O[C@H]1[C@H](O)CC[C@H]4[C@@H](C2)N(C)CC[C@@]341,inactive,inactive,inactive,,inactive,inactive,inactive,inactive,inactive,inactive,inactive,,,,,,,,
CN1CC[C@]23c4c5ccc(O)c4O[C@H]2[C@@H](O)C=C[C@H]3[C@H]1C5,,,inactive,,inactive,,,inactive,inactive,,inactive,,,,,,,,
